# Measured values from the supplement of paper PMC12340641.
# Key:
# [1] = biological target: IKZF1 (dCK*-IKZF1 fusion in HEK293FT) (UniProt Q13422); assay: inhibition of IKZF1 HTRF signal (DMSO = 0%, pomalidomide 10 uM = 100%); higher = lower IKZF1 protein level; details: compound concentration: 5 uM, overnight (~20 h)
# Procedure, shortened: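 For percent inhibition of IKZF1 signal, each plate was normalised to vehicle and to a reference degrader. Cells were HEK293FT stably expressing an IKZF1 fusion, plated at 2000/well in 384-well format and treated overnight at 37 °C with 5 μM compound, one well each. Lysates were probed overnight with a commercial HTRF total-IKZF1 antibody kit, with the 665/620 nm ratio background-subtracted and vehicle and degrader fixed at 0% and 100%.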
# [2] = test system: HEK293FT dCK*-only; assay: relative growth in counter assay (no AraC = 100%, AraC + DMSO = 0%); higher = more growth rescue independent of IKZF1; details: compound concentration: 5 uM; AraC concentration: 0.3 uM; overnight pretreatment + 4 days AraC
# Procedure, shortened: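 HEK293FT cells carrying only an engineered kinase construct were plated at 300 per well (384-well) and given 5 μM compound 2 h later. Following overnight at 37 °C, a nucleoside suicide substrate (0.3 μM) plus medium was added for 4 days. Hoechst 33342-stained nuclei were imaged and counted on day 5, with 100% assigned to wells without suicide substrate and 0% to substrate plus vehicle on each plate.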
# [3] = test system: HEK293FT dCK*-IKZF1; assay: relative growth recovery (pomalidomide 10 uM = 100%, DMSO = 0%); higher = more growth rescue (IKZF1 fusion degradation); details: compound concentration: 5 uM; AraC concentration: 0.3 uM; overnight pretreatment + 4 days AraC
# Procedure, shortened: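 HEK293FT cells stably expressing a dCK*-IKZF1 fusion (300/well, 384-well) received 5 μM compound 2 h after seeding. After overnight at 37 °C they received a nucleoside suicide substrate at 0.3 μM plus medium for 4 days. On day 5, Hoechst 33342-stained nuclei were counted by whole-well imaging. Growth recovery was normalised per plate to a reference degrader (100%) and vehicle (0%); values are means of duplicates run on different days.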
# Sequence of IKZF1 (dCK*-IKZF1 fusion in HEK293FT) (Q13422 whole entry, looked up, the tested form may be a part): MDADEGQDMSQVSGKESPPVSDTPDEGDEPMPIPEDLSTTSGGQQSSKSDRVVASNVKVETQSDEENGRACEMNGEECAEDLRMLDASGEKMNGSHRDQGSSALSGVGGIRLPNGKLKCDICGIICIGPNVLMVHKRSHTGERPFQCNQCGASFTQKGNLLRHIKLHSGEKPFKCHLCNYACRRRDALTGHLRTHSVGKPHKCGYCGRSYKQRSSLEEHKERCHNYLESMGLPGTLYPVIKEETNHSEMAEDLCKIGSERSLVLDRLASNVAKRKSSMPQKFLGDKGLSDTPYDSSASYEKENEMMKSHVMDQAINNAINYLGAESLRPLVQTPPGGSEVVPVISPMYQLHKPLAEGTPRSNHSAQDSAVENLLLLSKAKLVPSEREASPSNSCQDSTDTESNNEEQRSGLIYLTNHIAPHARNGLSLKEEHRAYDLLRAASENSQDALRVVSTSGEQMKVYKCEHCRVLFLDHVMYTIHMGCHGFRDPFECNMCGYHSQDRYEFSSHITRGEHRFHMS
Structure (SMILES),inhibition of IKZF1 HTRF signal [1] [%],relative growth in counter assay [2] [%],relative growth recovery [3] [%]
NC(=O)N1c2ccccc2CC(=O)c2ccccc21,17.9,5.74,-1.02
CN(C)CC(O)Cn1c2ccc(Br)cc2c2cc(Br)ccc21 (centres undefined) [wiskostatin],-32.4,-9.92,-2.88
CC[C@]1(O)C[C@H]2C[N@@](CCc3c([nH]c4ccccc34)[C@@](C(=O)OC)(c3cc4c(cc3OC)N(C=O)[C@H]3[C@@](O)(C(=O)OC)[C@H](OC(C)=O)[C@]5(CC)C=CCN6CC[C@]43[C@@H]65)C2)C1 [Vincristine (sulfate)],-10.4,-34.5,-11.7
Cc1cc(C(C)(C)CC(C)(C)C)ccc1OCCOCC[N+](C)(C)Cc1ccccc1,-17.4,-4.05,5.47
Nc1nc(=O)n([C@H]2C[C@H](O)[C@@H](CO)O2)cc1F [5-Fluoro-2'-deoxycytidine],-4.07,-26.3,-8.98
ClC1=CC=CC(NC2=C3C(N(C(C)C)C=N3)=NC(N[C@H]([C@@H](C)C)CO)=N2)=C1 [purvalanol-a],-35.2,2.99,-1.66
O=C(O)c1ccccc1-c1c2cc(I)c(=O)c(I)c-2oc2c(I)c(O)c(I)cc12,23.2,-0.87,-1.36
O=C(Nc1ccc(C(O)(C(F)(F)F)C(F)(F)F)cc1)c1ccc(C(F)(F)F)cc1,-28.5,49.3,53.1
CC(C)c1ccc(NC(=O)Cn2cnc3c2c(=O)n(C)c(=O)n3C)cc1,12.2,-3.63,-1.03
CCN(CC)CCCCC(NC(=O)c1ccc([N+](=O)[O-])cc1)c1ccccc1 (centres undefined) [nibentan],-51.4,11.1,1.83
O=C(/C=C/c1ccc(O)c(O)c1)c1ccc(O)cc1O [Butein],8.77,-27.3,-8.42
COc1cc2ncnc(Nc3ccc(F)c(Cl)c3)c2cc1OCCCCCOCCOCCC(=O)N[C@H](C(=O)N1C[C@H](O)C[C@H]1C(=O)NCc1ccc(-c2scnc2C)cc1)C(C)(C)C [Gefitinib-based PROTAC 3],15.5,41.4,55.5
CCN1CCN(Cc2ccc(-c3cc4c(N[C@H](C)c5ccccc5)ncnc4[nH]3)cc2)CC1,-37.1,-18.1,-8.18
CCN(CC)c1ccc(C(=C2C=CC(=[N+](CC)CC)C=C2)c2ccccc2)cc1 [Brilliant Green],79.8,-35,-14.4
COC1=C2C[C@@H](C)C[C@H](OC)[C@H](O)[C@@H](C)/C=C(\C)[C@H](OC(N)=O)[C@@H](OC)/C=C\C=C(/C)C(=O)NC(=CC1=O)C2=O [Geldanamycin],57.7,-32.6,-11.4
COC(=O)C1=C(C)NC(C)=C(C(=O)OC)C1c1ccccc1[N+](=O)[O-],-23.7,-4.16,-3.38
CO[C@H]1CC(O[C@@H]2/C(C)=C/C[C@@H]3C[C@@H](C[C@]4(CC[C@H](C)[C@@H](C5CCCCC5)O4)O3)OC(=O)[C@@H]3C=C(C)/C(=N/O)[C@H]4OC/C(=C\C=C\[C@@H]2C)[C@]43O)O[C@@H](C)C1O (some centres undefined),-24.5,10.4,-2.14
CCC(=O)O[C@@H]1CC(=O)O[C@H](C)C/C=C/C=C/[C@H](OC(C)=O)[C@H](C)C[C@H](CC=O)[C@H](O[C@@H]2O[C@H](C)[C@@H](O[C@H]3C[C@@](C)(OC(C)=O)[C@@H](OC(=O)CC)[C@H](C)O3)[C@H](N(C)C)[C@H]2O)[C@H]1OC [Midecamycin Acetate],-24.1,2.69,0.995
CC(C)(C)C1=CC=C(CN(C)[C@H](C(N[C@H]([C@](NC(C)(C)C)=O)CC2=CC=C(OCC3=CC=CC=C3)C=C2)=O)CC(C)C)C=C1,-24.5,1.14,-2.38
NS(=O)(=O)c1cc2c(cc1Cl)NC(C(Cl)Cl)NS2(=O)=O (centres undefined),19.3,-3.14,-3.58
CCCNC(=O)NS(=O)(=O)c1ccc(Cl)cc1,-35.8,-2.41,1.51
CCCOc1ccc2nc(NC(=O)OC)[nH]c2c1,-18.4,-15.2,-2.92
CN1CCN(CCCN2c3ccccc3Sc3ccc(C(F)(F)F)cc32)CC1,5.07,23.1,3.05
